Inconclusive results are not listed. A call without a number means that no potency is given here. Unmarked numbers belong to inactive results. Calls of active or inactive are those of the source. The call rests on the fitted dose curve; in most records, active means well fitted inhibition curve with a large enough effect; inconclusive means small, poorly fitted or top-dose-only effect; inactive means no such curve, though single readings can be large or run the other way. Where a SMILES comes first, the peptide text is derived from it. [ ]: non-standard residue; d: D form. ξ: configuration not given here. ξLac(3-iPr) = CC(C)CC(O)C(=O)O; NMeV = CN[CH](C(=O)O)C(C)C; βAla = NCCC(=O)O
Test: Primary fluorescence-based thiol-reactive (MSTI) qHTS assay for identification of artifact compounds. (AID 1845221); further: nearly all actives have a fitted effect of over 65% in size;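 on activity change, negative = thiol reactive: thiol-reactive compounds lower the probe fluorescence signal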
Settings: MSTI thiol-reactivity probe, 1 h; series mostly up to 53.8 µM
From the text: PI: Alexander Tropsha Ph.D.
UNC Eshelman School of Pharmacy
University of North Carolina, Chapel Hill, North Carolina
Hits from high-throughput screening (HTS) of chemical libraries are often false positives due to their interference with the assay detection technology. In response to this problem, we generated the largest publicly available library of chemical liabilities and developed a free webtool to predict HTS artifacts, both of which are described herein. More specifically, we generated, curated, and integrated HTS datasets for thiol reactivity, redox activity, and luciferase (firefly and nano) activity. Using these curated datasets, we developed and validated several Quantitative Structure-Interference Relationship (QSIR) models to predict nuisance behavior. […] These models were employed for virtual profiling of the National Center for Advancing Translational Science's (NCATS) in-house library, and 256 compounds for each assay were selected for the experimental validation of nuisance behavior. The BA for these external predictions ranged from 58 to 78% for compounds within the applicability domains of the models. […] The models developed in this study, along with aggregation models previously developed by our group (SCAM Detective) were implemented in "Liability Predictor," an online tool which may be used as part of chemical library design or for triaging HTS hits. Both the models and the curated datasets are publicly available at https://liability.mml.unc.edu/.
SEQUENCE No. (e.g., 1, 2, 3, etc.); […] (e.g., Cells, Incubation, Reagent, etc.); VALUE; DESCRIPTION.
1; Reagent; 4 uL; […].
2; Compounds and control; 16 nL; Kalypsis pin tool (Wako USA) equipped with a 1536-well pin head.
4; Detection; Fluorescence, ViewLux microplate reader, 525 nm excitation, 598 nm emission.
NOTES (numbers refer to Sequence numbers above)
1. Assays determining (E)-2-(4-mercaptostyryl)-1,3,3-trimethyl-3H-indol-1-ium (MSTI) reactivity were performed as previously described in the literature with modifications for the quick identification of compounds reacting with thiol. In brief, 4 uL of MSTI or positive control Acetyl-MSTI (final concentrations of 4 uM and 4 uM, respectively) in assay buffer (2% DMSO in 1X PBS pH 7.4) was dispensed into all wells of a 1536-well assay plate (solid-bottom black plate; Greiner Bio One, Monroe, NC).
2. A Wako Pin-tool (Wako Automation, Richmond, VA) was used to transfer 16 nL of compounds (consisting of 7-plates in qHTS format, final concentration range 18.3 nM to 114 uM) or control MLS001163887 (final concentration range 1.22 nM to 40 uM).
3. Plates were centrifuged (121xg, 15 seconds) and incubated for 1 hour at room temperature protected from light.
4. Samples were read for fluorescence (Ex/Em = 525(20)/598(25) nm) on a ViewLux CCD imager (PerkinElmer). Data were normalized to Acetyl-MSTI (0% activity) and MSTI (100% activity) and the resulting percent inhibition data were fitted to a 4-parameter Hill equation using NCATS in-house software.
Potency means the concentration at half of the fitted maximal effect.

| Structure (SMILES) | Potency | activity change, negative = thiol reactive |
| --- | --- | --- |
| COc1ccc(C2=N[C@@H](c3ccc(Cl)cc3)[C@@H](c3ccc(Cl)cc3)N2C(=O)N2CCNC(=O)C2)c(OC(C)C)c1 | inactive | – |
| CCOc1ccc(NC(=S)N2CCC(C(O)(c3ccccc3)c3ccccc3)CC2)cc1 | inactive | – |
| C=C1C[C@@]23CCC4[C@@](C)(CCC[C@@]4(C)C(=O)OC)C2CC[C@@H]1C3 (stereo not given in full) | inactive | – |
| CC(C)c1cc(C(=O)N2CC[C@H](NC(=O)C3CC3)C2)n[nH]1 | inactive | – |
| CC(C)(C)NCCCNC(=O)c1cccc(Br)c1 | inactive | – |
| CC(=O)N[C@@H](CCCCN)C(=O)N(C)[C@@H](CC(C)C)C(=O)N[C@H](C(=O)N(C)[C@@H](Cc1ccccc1)C(=O)N[C@H](Cc1ccccc1)C(N)=O)C(C)C | – | 50.7% [at 6.41 µM] |
| Cc1c(F)cc(C(=O)NC2CC2)cc1-c1c(F)cn2c(C(C)(C)C)nnc2c1F | inactive | – |
| O=C(O)c1cc(I)ccc1NC(=O)[C@H](Cc1ccccc1)NCc1ccccc1 | inactive | – |
| C=C1CC[C@@H]2[C@@](C)(CO[C@@H]3O[C@H](CO)C(O)[C@H](O)C3O)[C@H](O)CC[C@@]2(C)[C@@H]1CC/C(C)=C/CO (stereo not given in full) | – | 21.9% [at 11.5 µM] |
| CC(=O)O[C@H]1C[C@@](O)(C(C)C)C2[C@@H](OC(=O)c3ccc(O)cc3)C[C@@]3(C)O[C@H]3C[C@]21C (stereo not given in full) | inactive | – |
| COc1cc(NC(=O)Nc2cccc(CNC(=O)O[C@H]3CCOC3)c2)ccc1-c1cnco1 | inactive | – |
| CCN1CCN(Cc2ccc(NC(=O)c3ccc(C)c(NC(=O)c4cncc(-c5cccs5)c4)c3)cc2C(F)(F)F)CC1 | inactive | – |
| O=C(C(c1ccccc1)c1ccccc1)N1CCN(CC(O)COc2cccc3ncccc23)CC1 (stereo not given) | inactive | – |
| CCNCc1nc2c(N)nc3ccccc3c2n1CC(C)(C)O | inactive | – |
| CC(C)(O[C@@H]1O[C@H](CO)[C@@H](O)[C@H](O)[C@H]1O)C(OC(=O)/C=C\c1ccc(O)cc1)C(=O)OCc1ccc(O[C@@H]2O[C@H](CO)[C@@H](O)[C@H](O)[C@H]2O)cc1 (stereo not given in full) | inactive | – |
| COc1cc2c(cc1OC)CC(=O)N(CCCNC[C@H]1Cc3cc(OC)c(OC)cc31)CC2 | inactive | – |
| CC(=O)NC[C@H]1CN(c2ccc(N3CCN(C(=O)CO)CC3)c(F)c2)C(=O)O1 | inactive | – |
| CC(C)CC1OC(=O)C2CCCN2C(=O)CCNC(=O)C(Cc2ccccc2)NC(=O)C(C(C)C)N(C)C(=O)C(C(C)C)N(C)C1=O (stereo not given) (cyclo([ξLac(3-iPr)][NMeV][NMeV]F[βAla]P); configuration not given here) | inactive | – |
| Cc1ccc(NC(=O)c2ccc(CN3CC[C@H](N(C)C)C3)c(C(F)(F)F)c2)cc1Nc1nccc(-c2cncnc2)n1 | inactive | – |
| COC(=O)C1=CO[C@@H](O[C@@H]2O[C@H](CO)[C@@H](O)[C@H](O)[C@H]2O)[C@H]2[C@@H]1CC(OC)O[C@@H]2C (stereo not given in full) | 10.3 µM (active) | – |

| Structure (SMILES) | Potency | activity change, negative = thiol reactive |
| --- | --- | --- |
| CCC1C(=O)N(C)c2cnc(Nc3ccc(C(=O)NC4CCC(N5CCN(CC6CC6)CC5)CC4)cc3OC)nc2N1C(C)C (stereo not given) | inactive | – |
| CN1CCc2nc(C(=O)N[C@@H]3C[C@@H](C(=O)N(C)C)CC[C@@H]3NC(=O)C(=O)Nc3ccc(Cl)cn3)sc2C1 | inactive | – |
| COc1ccc(C(=O)Nc2ncc(-c3ccc(C(=O)O)cc3)s2)cc1 | inactive | – |
| C=C(F)c1sc(CNCCCNc2cc(=O)c3ccccc3[nH]2)c(C)c1Br | inactive | – |
| COC(=O)[C@@]1(c2ccc(C)cc2)C[C@H]1CN1CCC(O)(c2ccccc2)CC1 | inactive | – |
| FC(F)(F)c1cc(-c2ncn(/C=C\c3nnco3)n2)cc(C(F)(F)F)c1 | inactive | – |
| C[C@@H]1C[C@@H]2O[C@H]2/C=C\C=C\C(=O)Cc2c(Cl)c(O)cc(O)c2C(=O)O1 | inactive | – |
| CC(C)(C)c1cc(Br)cc([C@H](CC(=O)O)NC(=O)CNC(=O)c2cc(O)cc(NC3=NCC(O)CN3)c2)c1 (stereo not given in full) | inactive | – |
| COc1ccc2[nH]c3c(-c4cccc5ccccc45)nccc3c2c1 | inactive | – |
| CC(C)S(=O)(=O)N[C@H]1CCOC[C@@H]1c1ccc(-c2ccc(C#N)s2)cc1 | inactive | – |
| CSc1ccc(C(=O)N[C@@H]2CCCC[C@@H]2NC(=O)CNC(=O)c2cc(C(F)(F)F)ccc2NC(=O)NC(C)C)cc1 | inactive | – |
| C=C1CCCC2(C)CC3(OC)OC(=O)C(C)=C3CC12 (stereo not given) | inactive | – |
| CC(=O)O[C@H]1CC[C@@]2(C)C(CC[C@@H](C)[C@]23Cc2c(O)cc4c(c2O3)CN([C@@H](CCC(=O)O)C(=O)O)C4=O)C1(C)C (stereo not given in full) | inactive | – |
| C=C1CCC2C(C(C)(C)O)CCC2(C)CC(O)C(=C)CCC1O (stereo not given) | inactive | – |
| Cc1ccccc1C#Cc1ccc(CCC(=O)O)cc1 | inactive | – |
| CN(C)C/C=C/C(=O)Nc1cccc(C(=O)Nc2cccc(Nc3ncc(Cl)c(-c4c[nH]c5ccccc45)n3)c2)c1 | inactive | – |
| C/C=C(\C)C(=O)O[C@H]1[C@@H](O[C@]2(COC(=O)CC(C)C)O[C@H](COC(=O)C(C)CC)[C@@H](OC(C)=O)[C@@H]2O)O[C@H](COC(C)=O)[C@@H](O)[C@@H]1O (stereo not given in full) | inactive | – |
| O=C(/C=C\n1cnc(-c2cc(C(F)(F)F)cc(C(F)(F)F)c2)n1)N1CC(F)(F)C1 | inactive | – |
| C[C@@H]1O[C@@H](O[C@H]2[C@H](OC(=O)[C@]34CCC(C)(C)C[C@H]3C3=CCC5[C@@]6(C)C[C@H](O)[C@H](O[C@@H]7O[C@H](CO)[C@@H](O[C@H]8OC[C@](O)(CO)[C@H]8O)[C@H](O)[C@H]7O)[C@@](C)(CO)C6[C@H](O)C[C@@]5(C)[C@]3(C)C[C@H]4O)OC[C@H](O)[C@@H]2O)[C@H](O)[C@H](O)[C@H]1O[C@@H]1OC[C@@H](O)[C@H](O[C@@H]2OC[C@](O)(CO)[C@H]2O)[C@H]1O (stereo not given in full) | – | 502% [at 11.5 µM] |
| CC(C)=CCCC1(C)C=Cc2c(c(C)cc3c2[nH]c2ccccc23)O1 (stereo not given) | 2.93 µM (active) | – |
